According to PubChem BioAssay:
Active and inactive are the calls of the source.

How the values were obtained:
[1] = test system: PRMT1 (protein arginine N-methyltransferase 1); assay: small molecules binding arginine methyltransferase PRMT1 – biochemical, small-molecule microarray, 635 nm fluorescence, primary screen (AID 1088); details: higher = more signal;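 note: binding of Prmt1 protein to compounds spotted on small-molecule microarray slides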
[2] = growth effects on S. cerevisiae YJM789 – YJM789 clinical isolate, OD600, 24 h, basal, primary screen (AID 1089); details: higher = more signal, called active from +8 up or from −8 down;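 note: growth of clinical yeast isolate S. cerevisiae YJM 789 seeded 1000 cells per well; test concentration not given here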
[3] = S. pombe growth modifiers, basal conditions – strain 972, OD600, 24 h, no modulator, primary screen (AID 1090);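 note: basal condition with compound alone and no growth modifier present; test concentration not given here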; details: S. pombe 972 growth, higher = more signal, called active from +8 up or from −8 down
[4] = budding yeast growth modifiers under rapamycin – strain BY4716, OD600, 96 h, primary screen (AID 1091); note: test concentration not given here; details: S. cerevisiae BY4716 + rapamycin, higher = more signal, called active from +8 up or from −8 down
[5] = biological target: Torsin-1A-interacting protein 2 (Homo sapiens) (UniProt Q8NFQ8); assay: small molecules binding lysate-expressed LULL1 – cell lysate, human LULL1 lysate, 635/667 nm fluorescence, primary screen (AID 1092); details: small-molecule microarray, hLULL1 lysate binding, 635 nm fluorescence; higher = more signal;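 note: probe is lysate of COS7 cells overexpressing human LULL1; score merges per-feature 667 nm fluorescence with signal-to-noise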
[6] = optical density change of DRC41 E. coli – strain DRC41, OD650, 24 h, E. coli filamentation project, primary screen (AID 1093);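 note: MC1000 strain lacking acrAB efflux and sulA so SOS filamentation is blocked; test concentration not given here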; details: E. coli DRC41 growth, higher = more signal, called active from +8 up or from −8 down
[7] = probe aLefty2 binding to arrayed compounds – biochemical, biotinylated probe, 635/667 nm fluorescence, primary screen (AID 1094); details: small-molecule microarray, higher = more signal;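 note: score merges spot fluorescence near 667 nm with spot signal-to-noise ratio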
[8] = test system: Noggin (protein binding on small-molecule microarray); assay: small molecules binding Noggin protein – biochemical, 635/667 nm fluorescence, primary screen (AID 1095); details: 635 nm fluorescence, higher = more signal;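 note: score merges 667 nm feature fluorescence with signal to noise over triplicate slides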
[9] = biological target: Neurogenic locus notch homolog protein 3 (Homo sapiens) (UniProt Q9UM47); assay: small molecules binding NOTCH3 protein – biochemical, 635/667 nm fluorescence, primary screen (AID 1096); details: small-molecule microarray, 635 nm fluorescence, higher = more signal
[10] = probe aEGFR binding to arrayed compounds – biochemical, biotinylated probe, 635/667 nm fluorescence, primary screen (AID 1097); details: small-molecule microarray, higher = more signal;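 note: probe is a biotinylated anti-EGFR antibody binding compounds printed on slides; score combines fluorescence near 667 nm and signal to noise of each spot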
[11] = test system: Plasmodium falciparum Sir2 (PF13_0152, Sir2A); assay: Plasmodium falciparum Sir2A binding compounds – biochemical, small-molecule microarray, 635 nm fluorescence, primary screen (AID 1098); details: fluorescence 635 nm, higher = more signal;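 note: score merges spot fluorescence intensity with its signal-to-noise ratio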
[12] = probe aDKK1 binding to arrayed compounds – biochemical, biotinylated probe, 635/667 nm fluorescence, primary screen (AID 1099); details: small-molecule microarray, higher = more signal;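 note: score merges 667nm spot fluorescence with signal to noise across triplicate slides; reference of the scale not given here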
[13] = probe aCHRDL2 binding to arrayed compounds – biochemical, biotinylated probe, 635/667 nm fluorescence, primary screen (AID 1100); details: small-molecule microarray, higher = more signal
[14] = change in splice reporter luminescence, either direction, cell-based, HEK293, spliceosome inhibition project, primary screen (AID 1101); details: HEK293 splicing luciferase reporter, 24 h, higher = more signal, called active from +8 up or from −8 down;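 note: HEK293 cells carrying a splicing-competent luciferase reporter gene; test concentration not given here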
[15] = biological target: Fibroblast growth factor 10 (Homo sapiens) (UniProt O15520); assay: compounds binding fibroblast growth factor 10 – biochemical, small-molecule microarray, 635 nm fluorescence, primary screen (AID 1102); details: FGF10 binding, fluorescence 635 nm, higher = more signal
[16] = test system: glycogen synthase kinase-3 (GSK3A per assay name; protocol says GSK3B); assay: compounds binding glycogen synthase kinase-3 – biochemical, small-molecule microarray, 635 nm fluorescence, GSK3A, primary screen (AID 1103); details: fluorescence 635 nm, higher = more signal; note: the record names both GSK3A and GSK3B
[17] = biological target: Epidermal growth factor receptor (Homo sapiens) (UniProt P00533); assay: compounds binding epidermal growth factor receptor – biochemical, small-molecule microarray, 635 nm fluorescence, primary screen (AID 1104); details: EGFR binding, higher = more signal;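 note: score merges 667 nm emission intensity with spot signal to noise over triplicate slides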
[18] = biological target: Follistatin-related protein 3 (Homo sapiens) (UniProt O95633); assay: compounds binding follistatin-related protein 3 – biochemical, small-molecule microarray, 635 nm fluorescence, primary screen (AID 1105); details: FSTL3 binding, higher = more signal;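 note: score merges emission near 667 nm and signal to noise per printed spot across three slides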
[19] = biological target: Dickkopf-related protein 1 (Homo sapiens) (UniProt O94907); assay: small molecules binding DKK1 protein – biochemical, small-molecule microarray, 635 nm fluorescence scan, primary screen (AID 1106); details: higher = more signal;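 note: score merges emission near 667 nm with signal to noise over three replicate slides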
[20] = test system: Inhibin beta A chain (activin A); assay: small molecules binding activin A – biochemical, small-molecule microarray, 635 nm fluorescence scan, primary screen (AID 1107); details: INHBA, higher = more signal;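 note: mouse activin A protein probed at 4.33 µg/mL on printed slides; score merges bound-protein fluorescence near 667 nm with spot signal-to-noise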

Epidermal growth factor receptor (Homo sapiens), sequence (P00533 whole entry, looked up): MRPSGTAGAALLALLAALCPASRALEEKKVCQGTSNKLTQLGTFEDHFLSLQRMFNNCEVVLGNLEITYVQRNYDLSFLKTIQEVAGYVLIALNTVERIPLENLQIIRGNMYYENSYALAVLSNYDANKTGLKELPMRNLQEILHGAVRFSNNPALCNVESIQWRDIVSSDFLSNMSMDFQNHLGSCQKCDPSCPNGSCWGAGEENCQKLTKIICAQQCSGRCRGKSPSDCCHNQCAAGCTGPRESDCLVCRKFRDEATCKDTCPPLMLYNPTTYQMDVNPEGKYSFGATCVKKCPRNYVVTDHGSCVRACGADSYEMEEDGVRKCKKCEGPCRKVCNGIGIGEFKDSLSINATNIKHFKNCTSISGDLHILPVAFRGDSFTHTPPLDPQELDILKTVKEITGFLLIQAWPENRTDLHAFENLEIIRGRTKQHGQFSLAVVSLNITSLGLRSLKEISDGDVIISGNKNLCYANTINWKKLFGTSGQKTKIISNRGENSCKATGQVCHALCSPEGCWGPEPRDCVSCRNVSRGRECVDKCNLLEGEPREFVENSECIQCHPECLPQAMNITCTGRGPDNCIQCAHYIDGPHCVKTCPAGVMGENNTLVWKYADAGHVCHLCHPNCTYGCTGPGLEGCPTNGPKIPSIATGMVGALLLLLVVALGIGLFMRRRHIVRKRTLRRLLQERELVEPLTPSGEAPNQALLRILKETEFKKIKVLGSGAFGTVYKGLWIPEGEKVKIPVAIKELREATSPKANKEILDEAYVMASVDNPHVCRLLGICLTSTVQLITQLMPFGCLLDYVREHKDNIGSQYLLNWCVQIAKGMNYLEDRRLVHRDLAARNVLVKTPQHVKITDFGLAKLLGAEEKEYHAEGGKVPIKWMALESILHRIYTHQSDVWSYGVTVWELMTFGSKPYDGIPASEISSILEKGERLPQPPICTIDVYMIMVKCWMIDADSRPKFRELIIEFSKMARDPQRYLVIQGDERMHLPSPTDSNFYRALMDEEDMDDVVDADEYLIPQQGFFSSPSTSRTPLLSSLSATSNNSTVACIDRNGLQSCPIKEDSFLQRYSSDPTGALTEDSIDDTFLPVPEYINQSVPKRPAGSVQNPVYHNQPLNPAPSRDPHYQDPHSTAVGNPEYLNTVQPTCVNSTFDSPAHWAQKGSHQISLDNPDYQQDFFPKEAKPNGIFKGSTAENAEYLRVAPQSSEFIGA
Dickkopf-related protein 1 (Homo sapiens), sequence (O94907 whole entry, looked up): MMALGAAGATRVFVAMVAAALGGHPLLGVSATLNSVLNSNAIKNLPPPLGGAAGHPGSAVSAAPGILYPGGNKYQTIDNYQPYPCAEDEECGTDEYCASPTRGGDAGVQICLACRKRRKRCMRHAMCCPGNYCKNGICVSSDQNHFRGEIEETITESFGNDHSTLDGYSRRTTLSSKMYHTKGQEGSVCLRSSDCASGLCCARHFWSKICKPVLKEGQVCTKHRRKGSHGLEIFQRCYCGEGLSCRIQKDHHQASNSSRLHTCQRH
Torsin-1A-interacting protein 2 (Homo sapiens), sequence (Q8NFQ8 whole entry, looked up): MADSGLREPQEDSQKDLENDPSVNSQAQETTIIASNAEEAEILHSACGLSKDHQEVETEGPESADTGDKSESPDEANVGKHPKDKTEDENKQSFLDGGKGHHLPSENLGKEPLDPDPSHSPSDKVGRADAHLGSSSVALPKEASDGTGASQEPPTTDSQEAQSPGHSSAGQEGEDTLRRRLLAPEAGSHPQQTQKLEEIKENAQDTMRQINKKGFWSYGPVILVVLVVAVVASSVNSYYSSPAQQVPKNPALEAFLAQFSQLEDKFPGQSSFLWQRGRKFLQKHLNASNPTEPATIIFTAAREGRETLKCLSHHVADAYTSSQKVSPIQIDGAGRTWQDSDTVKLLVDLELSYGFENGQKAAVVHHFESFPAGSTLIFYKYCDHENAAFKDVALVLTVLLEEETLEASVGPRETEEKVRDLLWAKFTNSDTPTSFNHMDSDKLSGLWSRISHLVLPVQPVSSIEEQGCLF
Neurogenic locus notch homolog protein 3 (Homo sapiens), sequence (Q9UM47 whole entry, looked up): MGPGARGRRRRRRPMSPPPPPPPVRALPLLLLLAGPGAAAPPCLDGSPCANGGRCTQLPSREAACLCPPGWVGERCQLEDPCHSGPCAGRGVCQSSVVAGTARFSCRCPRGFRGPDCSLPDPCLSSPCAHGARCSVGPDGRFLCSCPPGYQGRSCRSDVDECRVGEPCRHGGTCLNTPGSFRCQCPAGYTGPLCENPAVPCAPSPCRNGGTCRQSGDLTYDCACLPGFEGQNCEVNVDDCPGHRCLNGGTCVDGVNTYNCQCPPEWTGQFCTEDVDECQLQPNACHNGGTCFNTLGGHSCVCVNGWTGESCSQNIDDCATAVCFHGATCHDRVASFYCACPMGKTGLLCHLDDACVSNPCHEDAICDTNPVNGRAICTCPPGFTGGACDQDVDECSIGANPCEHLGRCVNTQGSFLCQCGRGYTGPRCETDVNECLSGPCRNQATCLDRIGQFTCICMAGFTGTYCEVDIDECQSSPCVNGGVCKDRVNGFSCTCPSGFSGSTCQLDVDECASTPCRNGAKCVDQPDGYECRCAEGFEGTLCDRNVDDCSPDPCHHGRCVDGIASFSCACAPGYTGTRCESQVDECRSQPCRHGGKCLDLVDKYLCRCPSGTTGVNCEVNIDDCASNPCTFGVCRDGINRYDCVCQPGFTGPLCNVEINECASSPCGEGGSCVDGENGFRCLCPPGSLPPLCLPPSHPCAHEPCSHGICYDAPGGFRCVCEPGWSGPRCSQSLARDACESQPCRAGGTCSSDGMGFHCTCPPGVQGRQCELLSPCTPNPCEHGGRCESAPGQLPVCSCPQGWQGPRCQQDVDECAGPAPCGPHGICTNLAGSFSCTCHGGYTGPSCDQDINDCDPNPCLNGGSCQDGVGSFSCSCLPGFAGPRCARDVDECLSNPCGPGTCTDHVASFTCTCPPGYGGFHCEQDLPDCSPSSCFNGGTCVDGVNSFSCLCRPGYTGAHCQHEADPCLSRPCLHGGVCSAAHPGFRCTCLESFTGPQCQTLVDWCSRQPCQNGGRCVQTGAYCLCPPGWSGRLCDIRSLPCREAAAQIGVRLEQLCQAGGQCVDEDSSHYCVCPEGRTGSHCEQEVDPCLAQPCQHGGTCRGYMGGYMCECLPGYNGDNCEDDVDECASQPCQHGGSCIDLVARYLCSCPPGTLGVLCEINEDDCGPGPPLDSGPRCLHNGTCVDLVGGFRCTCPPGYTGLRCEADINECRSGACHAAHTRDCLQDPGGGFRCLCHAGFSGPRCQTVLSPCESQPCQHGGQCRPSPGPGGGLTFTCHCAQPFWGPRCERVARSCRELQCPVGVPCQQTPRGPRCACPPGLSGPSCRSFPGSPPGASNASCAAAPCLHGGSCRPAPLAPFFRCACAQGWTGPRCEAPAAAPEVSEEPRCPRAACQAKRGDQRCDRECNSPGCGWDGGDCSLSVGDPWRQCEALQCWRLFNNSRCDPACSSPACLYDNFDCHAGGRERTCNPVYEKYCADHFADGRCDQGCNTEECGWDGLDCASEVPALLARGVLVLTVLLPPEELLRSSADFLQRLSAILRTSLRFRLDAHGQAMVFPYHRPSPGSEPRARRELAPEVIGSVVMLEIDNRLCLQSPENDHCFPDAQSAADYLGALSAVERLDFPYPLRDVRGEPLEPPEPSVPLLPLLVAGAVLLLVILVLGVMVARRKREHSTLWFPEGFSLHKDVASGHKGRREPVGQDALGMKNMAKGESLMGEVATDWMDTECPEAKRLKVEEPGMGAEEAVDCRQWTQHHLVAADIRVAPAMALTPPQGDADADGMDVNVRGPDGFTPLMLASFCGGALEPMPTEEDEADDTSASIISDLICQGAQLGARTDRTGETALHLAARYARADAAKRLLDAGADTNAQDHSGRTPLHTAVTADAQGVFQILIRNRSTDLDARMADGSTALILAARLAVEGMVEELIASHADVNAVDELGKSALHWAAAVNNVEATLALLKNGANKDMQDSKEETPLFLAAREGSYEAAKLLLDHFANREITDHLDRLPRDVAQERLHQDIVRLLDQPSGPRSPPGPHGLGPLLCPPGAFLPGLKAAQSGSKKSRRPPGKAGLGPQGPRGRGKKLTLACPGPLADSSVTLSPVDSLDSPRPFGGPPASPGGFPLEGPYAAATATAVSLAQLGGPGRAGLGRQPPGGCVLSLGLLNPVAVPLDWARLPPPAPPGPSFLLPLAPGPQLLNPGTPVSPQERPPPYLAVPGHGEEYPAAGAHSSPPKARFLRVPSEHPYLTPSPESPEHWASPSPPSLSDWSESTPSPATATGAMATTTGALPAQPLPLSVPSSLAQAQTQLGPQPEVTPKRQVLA
Follistatin-related protein 3 (Homo sapiens), sequence (O95633 whole entry, looked up): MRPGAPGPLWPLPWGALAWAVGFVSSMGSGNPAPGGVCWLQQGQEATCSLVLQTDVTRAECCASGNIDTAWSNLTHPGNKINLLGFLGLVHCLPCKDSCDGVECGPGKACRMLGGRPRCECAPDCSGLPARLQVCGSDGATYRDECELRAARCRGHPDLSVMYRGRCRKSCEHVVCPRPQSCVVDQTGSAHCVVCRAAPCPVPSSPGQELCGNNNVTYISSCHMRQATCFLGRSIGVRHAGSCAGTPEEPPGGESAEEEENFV
Fibroblast growth factor 10 (Homo sapiens), sequence (O15520 whole entry, looked up): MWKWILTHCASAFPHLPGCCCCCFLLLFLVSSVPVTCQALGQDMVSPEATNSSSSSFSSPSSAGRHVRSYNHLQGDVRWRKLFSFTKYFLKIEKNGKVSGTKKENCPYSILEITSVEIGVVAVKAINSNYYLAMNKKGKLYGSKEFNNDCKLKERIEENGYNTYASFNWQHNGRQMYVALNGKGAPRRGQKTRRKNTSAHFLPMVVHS

Row | SMILES | composite z-score [1] | z-score [2] | z-score [3] | z-score [4] | composite z-score [5] | z-score [6] | composite z-score [7] | composite z-score [8] | composite z-score [9] | composite z-score [10] | composite z-score [11] | composite z-score [12] | composite z-score [13] | z-score [14] | composite z-score [15] | composite z-score [16] | composite z-score [17] | composite z-score [18] | composite z-score [19] | composite z-score [20]
1 | CC(C)C(O)C1C=CC2C(=O)NC(=O)C2N1Nc1ccccn1 (stereo not given) | 0.522 | 1.02 (inactive) | 1.68 (inactive) | 0.56 (inactive) | 1.92 | -0.847 (inactive) | 0.0894 | -0.0878 | 0.301 | -0.109 | 1.09 | 0.886 | 0.542 | 1.02 (inactive) | 0.109 | 0.352 | -0.216 | 0.401 | -0.0362 | 1.4
2 | Cc1ccc(S[C@]2(C(=O)NCC(F)(F)F)CC(=O)N(Cc3ccccc3C(F)(F)F)[C@@H]2c2ccc(CO)cc2)cc1 | 0.895 | -0.837 (inactive) | 0.0848 (inactive) | -0.203 (inactive) | 1.67 | -0.254 (inactive) | 0.145 | -0.872 | -0.462 | -0.0416 | -0.57 | 0.228 | 0.942 | 0.338 (inactive) | -0.83 | -1.23 | -0.548 | -1.51 | -1.07 | 0.247
3 | C=CCOC(=O)[C@@H]1[C@H]2C(=O)O[C@H](c3ccccc3)[C@H](c3ccccc3)N2[C@H](c2ccc(OCCOC(=O)[C@H]3C[C@H]4C(=O)N[C@@H](CCCCN(C)C)C(=O)N4[C@H]3c3ccc(O)cc3)cc2)[C@@]12C(=O)Nc1ccc(I)cc12 | 1.53 | 1.16 (inactive) | -2.52 (inactive) | 1.35 (inactive) | 2.68 | -1.27 (inactive) | -0.0686 | 1.93 | 1.1 | -0.0487 | 1.52 | 0.0904 | -0.13 | 0.676 (inactive) | 0.88 | 1.33 | 0.989 | 1.42 | 1.15 | 0.291
4 | CN(C)CCCNC(=O)[C@@]1(Cc2ccccc2I)c2ccccc2C(=O)N(C2CCCCC2)[C@H]1c1ccc(CO)cc1 | 1.55 | 0.273 (inactive) | -19.5 (active) | -2.99 (inactive) | 2.34 | 0.0304 (inactive) | 0.446 | 0.27 | 0.953 | 0.123 | 0.856 | 1.13 | 0.532 | -4.61 (inactive) | 0.269 | 1.03 | 0.0863 | 0.383 | 0.183 | 1.32
5 | COC(=O)[C@@]1(Cc2ccc(OC)cc2)[C@H]2c3cc(C(=O)N4CCCC4)n(Cc4ccc(Cl)c(C(F)(F)F)c4)c3C[C@H]2CN1C(=O)c1ccccc1 | 1 | -1.21 (inactive) | 1.37 (inactive) | 0.509 (inactive) | 3.59 | -0.304 (inactive) | 0.711 | -0.109 | 1.03 | 0.0788 | 1.38 | 1.62 | 1.23 | -0.75 (inactive) | 0.927 | 1.27 | -0.02 | 1.36 | -0.428 | 0.822
6 | CCCCC(O)C1C=CC2C(=O)N(c3ccccc3)C(=O)C2N1Nc1ccc(C#N)cc1 (stereo not given) | 0.771 | 0.243 (inactive) | 0.634 (inactive) | 1.64 (inactive) | 3.14 | -1.11 (inactive) | 0.444 | -0.358 | 0.473 | 0.247 | 1.11 | 1.12 | 0.906 | 0.12 (inactive) | 0.398 | 0.383 | 0.0738 | -0.0673 | -0.579 | 0.513
7 | COc1ccc([Si](C)(C)[C@H]2[C@H](CCO)O[C@@]3(C(=O)N(Cc4ccc(NC(=O)[C@H](C)O)cc4)c4ccccc43)[C@@H]2C)cc1 | 1.58 | 2.39 (inactive) | -1.36 (inactive) | 4.78 (inactive) | 2.19 | 1.38 (inactive) | -0.142 | 0.862 | 0.762 | 0.0337 | 0.931 | 0.162 | 0.193 | -2.32 (inactive) | 1.14 | 1.07 | 0.161 | 0.0961 | 0.156 | 0.531
8 | COC(=O)[C@@]1(Cc2ccc(OC)cc2)[C@H]2c3cc(C(=O)N4CCCC4)n(CCn4cc([N+](=O)[O-])nc4C)c3C[C@H]2CN1C(=O)c1ccccc1 | -0.153 | -0.382 (inactive) | 0.28 (inactive) | 0.725 (inactive) | 3.38 | -1.01 (inactive) | 1.25 | 0.152 | 0.413 | 0.924 | 1.2 | 2.46 | 1.33 | 0.167 (inactive) | 0.981 | 0.456 | 0.661 | 0.354 | 0.559 | 1.13
9 | C=CCN1Cc2ccccc2[C@H]2OC(c3ccc(OCCCO)cc3)=N[C@@]2(CCS(=O)(=O)c2ccccc2)C1=O | 1.55 | 0.601 (inactive) | 0.546 (inactive) | 5.35 (inactive) | 2.29 | 0.557 (inactive) | 0.319 | 1.33 | 1.05 | 0.124 | 1.45 | 1.07 | 1.35 | 0.767 (inactive) | 0.728 | 1.26 | 0.714 | 1.38 | 0.933 | 0.852
10 | NC(=O)NCC#Cc1ccc2c(c1)[C@]1(C(=O)N2)[C@H](c2ccc(OCCO)cc2)N2[C@H](c3ccccc3)[C@H](c3ccccc3)OC(=O)[C@H]2[C@@H]1C(=O)O | -0.541 | 0.467 (inactive) | -0.662 (inactive) | 0.23 (inactive) | -0.143 | 0.775 (inactive) | -0.139 | -0.292 | -0.343 | -0.209 | 1.05 | 0.151 | 0.654 | -0.708 (inactive) | -0.808 | -1.84 | -0.716 | -0.567 | -0.57 | 0.993
